Hit rate of the full screen: of about 350,000 compounds, about 31,000 (8.9%) were called active. Roughly 15% stayed inconclusive and do not appear here. Calls come from the whole dose curve; as a rule, active = well fitted inhibition curve with a large enough effect; inconclusive = small, poorly fitted or top-dose-only effect; inactive = no such curve, though single readings can be large or run the other way. This excerpt belongs to a sample that is enriched for actives.
Each compound was assayed against Histone-lysine N-methyltransferase EHMT2 (Homo sapiens) (UniProt Q96KQ7) (assay: qHTS Assay for Inhibitors of Histone Lysine Methyltransferase G9a). Details: G9a H3K9 monomethylation, AlphaScreen, 2 h; series mostly up to 59 µM; activity, negative = inhibition: at the top concentration.
Outline: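 AlphaScreen read-out: biotin-H3K9 peptide (500 nM) methylation by 20 nM enzyme with 20 uM SAM, 2 h at room temperature after 15 min compound preincubation; anti-monomethyl H3K9 antibody plus donor/acceptor beads, 10 min dark.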
% is set by controls: 0 for no effect and ±100 for the full control effect; potency is the fitted concentration of half-maximal effect.
Note: nearly all actives have a fitted effect of over 75% in size.

Chain of Histone-lysine N-methyltransferase EHMT2 (Homo sapiens) (Q96KQ7 913-1193 limits assumed): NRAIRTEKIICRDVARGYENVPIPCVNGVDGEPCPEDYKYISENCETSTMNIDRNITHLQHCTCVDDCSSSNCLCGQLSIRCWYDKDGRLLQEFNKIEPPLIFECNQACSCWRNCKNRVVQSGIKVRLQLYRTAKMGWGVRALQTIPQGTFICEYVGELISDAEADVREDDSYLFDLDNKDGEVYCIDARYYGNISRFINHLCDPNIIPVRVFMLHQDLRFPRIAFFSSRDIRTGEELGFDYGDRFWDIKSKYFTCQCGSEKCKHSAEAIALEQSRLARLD

activity, negative = inhibition, inactive:
Cc1ccccc1NC(=O)Cn1c(=O)n(CC2CCC(C(=O)NCCc3ccccc3)CC2)c(=O)c2ccccc21 (centres undefined) 6.89%
COc1ccc(S(=O)(=O)Nc2cc(C)on2)cc1NC(C)=O 2.19% [at 12.7 µM]
O=C(Cc1ccccc1Cl)N1CCOCC1 2.49% [at 102 µM]
CCOc1ccc(NC(=O)CN(C)C(=O)c2c(C)noc2C)cc1OCC 2.91% [at 102 µM]
COc1ccc(C(=O)N2CCN(c3ccc(C(C)=O)cc3F)CC2)cc1S(=O)(=O)NC1CC1 15.5% [at 2.33 µM]
CCOC(=O)C1CCN(c2ccc(C(=O)O)cc2[N+](=O)[O-])CC1 -4.88%
CCn1c(=O)cc(SCC(=O)NCc2ccc3c(c2)OCO3)c2ccccc21 -1.7% [at 102 µM]
Cc1ccc(S(=O)(=O)N(C)C)cc1NC(=O)COC(=O)c1c(C)noc1C -6.63%
COc1ccc(CNC(=O)c2cc3c(s2)-c2ccccc2OC3)cc1 -3.7%
O=C(NCCCc1ccccc1)C(=O)c1c[nH]c2ccccc12 72.9% [at 102 µM]
CCOC(=O)c1c(C)oc2ccc(OCC(=O)N(CC)CC)cc12 8.65%
CCOC(=O)C1CCN(C(=O)Nc2cccc(OC)c2)CC1 4.16% [at 102 µM]
COc1ccccc1CNCc1ccc(C(=O)O)s1 -1.62%
CC1CCC(N2CC(=O)N(CCC3=CCCCC3)C(c3ccc(F)cc3)C2=O)CC1 (centres undefined) 8.16%
CCN(C(=O)Cc1c(C(=O)O)n(CC)c2ccccc12)c1ccccc1C 26.7% [at 0.501 µM]
CCc1ccc2c(c1)C(c1ccc([N+](=O)[O-])cc1)=NNC(c1ccccc1)=N2 16.6% [at 102 µM]
CC12CCC(=O)N1C(C(=O)Nc1ccc(F)c(F)c1F)CS2 (centres undefined) 13.3% [at 12.7 µM]
O=S(=O)(c1ccc(Br)c2ccccc12)N1CCOCC1 24.5% [at 0.501 µM]
O=C(Nc1c(-c2ccc(F)cc2)nc2ccccn12)c1cccc(F)c1 2.37%
CC(C)NC(=O)CSc1ccccc1C(=O)NCc1ccc2c(c1)OCO2 9.25% [at 102 µM]
O=C(O)c1ccccc1-c1ccccc1C(=O)Nc1nccs1 2.15%
CS(=O)(=O)c1ccc2nc(NC(=O)C3CCCCC3)sc2c1 19.9%
CCN1CCN(C2CCCCC2NS(=O)(=O)c2ccc(Cl)cc2)CC1 (centres undefined) -0.698% [at 102 µM]
CCOC(=O)N1CCN(C(=O)Cn2cnc3ccccc3c2=O)CC1 1.87% [at 12.7 µM]
CCc1ccc(S(=O)(=O)NCC(O)COc2ccc(OC)cc2)cc1 (centres undefined) -5.83% [at 102 µM]
O=C(CCc1nc(-c2ccccc2)no1)Nc1cccc(C(=O)NC2CC2)c1 -5.9% [at 12.7 µM]
CCOc1ccc(NC(=O)c2nc(SCC)ncc2Cl)cc1 -3.51% [at 102 µM]
COc1ccc(C(=O)Nc2ccc3nc(N4CCCCC4)cc(C)c3c2)cc1OC 1.41%
COc1ccc(S(=O)(=O)c2c(Nc3cccc(Cl)c3)sc(C(=O)c3ccccc3)c2N)cc1 1.28%
CCCCCCCNC(=O)C1(CC2CC(c3cccc(Br)c3)=NO2)CCN(C(=O)c2cc(OCC)c(OCC)c(OCC)c2)CC1 (centres undefined) -31.9% [at 2.33 µM]
NS(=O)(=O)c1ccc(CCNC(=O)CCCCCn2c(=O)[nH]c3ccccc3c2=O)cc1 7.65%
Cn1c(Cc2csc(N)n2)nnc1SC/C=C/c1ccccc1 12.8% [at 12.7 µM]
CCN(CC(=O)Nc1ccccc1OC)C(=O)CC1CC2CCC1C2 (centres undefined) -48.1%
COc1ccccc1C(CNC(=O)c1ccc(C)c(S(=O)(=O)N2CCCCC2)c1)N(C)C (centres undefined) 24.7% [at 12.7 µM]
O=C(O)c1ccccc1C(=O)Nc1ccccc1[N+](=O)[O-] -29.3% [at 102 µM]
COc1ccc(OCCCON2C(=O)c3ccccc3C2=O)cc1 -9.02%
O=C(NCc1ccco1)c1ccc([N+](=O)[O-])cc1Cl 17.2% [at 102 µM]

Potency, inactive:
CC(C)(C)c1ccc(CN2C(=O)c3ccccc3S2(=O)=O)cc1

Potency, active:
CC(=O)c1ccc(OCCCC(=O)Nc2ccc(C)c(S(=O)(=O)N3CCOCC3)c2)cc1 50.1 µM
CCS(=O)(=O)C1=NSC2=NC(=O)/C(=C\c3ccc(OS(=O)(=O)c4ccccc4)cc3)C(=N)N21 39.8 µM
Brc1ccccc1C1N=C(c2ccccc2)NO1 (centres undefined) 50.1 µM
c1ccc2cc(OCCN3CCCC3)ccc2c1 12.6 µM
COc1cccc(-n2c(=S)[nH]c3c(oc4ccccc43)c2=O)c1 44.7 µM
Cc1csc(NC(=O)NC2(C(F)(F)F)Oc3ccccc3O2)n1 2 µM
CCN(CC)C(=O)c1sc2nc(-c3ccccc3)ccc2c1N 17.8 µM
O=C(CSc1nnc(-c2cnccn2)n1Cc1ccco1)c1ccc(Cl)c(Cl)c1 50.1 µM
O=C(Nc1nc2c(s1)CCCC2)c1ccccc1F 12.6 µM
CC(C)(C)N(Cc1ccccc1)C(=O)COC(=O)CCc1c[nH]c2ccccc12 14.1 µM
O=C(NC(=S)Nc1cccc2c(O)cccc12)c1cccc(Br)c1 50.1 µM

Source: PubChem BioAssay AID504332 (National Center for Advancing Translational Sciences (NCATS), 2011)
